Experimental data published in PubChem BioAssay (NCATS).
Results filed as inconclusive are left out. Where a call stands in place of a potency, no number is given. Activity calls are given as the source filed them. Unless noted, calls come from the whole dose curve; as a rule, active = well fitted curve in the direction sought with a large enough effect; inconclusive = small, poorly fitted or top-dose-only effect, or another doubt; inactive = no such curve, though single readings can be large; an effect the other way counts as inactive or inconclusive.

What was measured:
[1] = target: Aldehyde dehydrogenase, mitochondrial (Homo sapiens) (UniProt P05091); test: qHTS for Inhibitors of the Aldehyde Dehydrogenase Family (ALDH2) Confirmatory screens (AID 2061303; active = well fitted inhibition curve with a large enough effect; title and protocol of this record describe different tests; note: nearly all actives have a fitted effect of over 45% in size; note: potency is the fitted concentration of half-maximal effect); conditions: ALDH inhibition qHTS; series mostly up to 45.4 µM
[2] = qHTS for Inhibitors of the Aldehyde Dehydrogenase Family (ALDH1A2, ALDH1A3, ALDH2, ALDH3A1) (AID 2061307); conditions: ALDH inhibition qHTS; series mostly up to 50.3 µM; note: nearly all actives have a fitted effect of over 50% in size; for potency: test system not described further here; potency is the fitted concentration of half-maximal effect
[3] = target: Retinaldehyde dehydrogenase 3 (Homo sapiens) (UniProt P47895); test: qHTS for Inhibitors of the Aldehyde Dehydrogenase Family (ALDH1A3) Confirmatory screens (AID 2061311); conditions: ALDH inhibition qHTS; series mostly up to 46 µM; note: nearly all actives have a fitted effect of over 60% in size; note: potency is the fitted concentration of half-maximal effect
[4] = target: Retinaldehyde dehydrogenase 3 (Homo sapiens) (UniProt P47895); test: qHTS for Inhibitors of the Aldehyde Dehydrogenase Family (ALDH1A3) Primary screen (AID 2061315); conditions: ALDH inhibition qHTS; series mostly up to 56 µM
[5] = target: Aldehyde dehydrogenase 1A1 (Homo sapiens) (UniProt P00352); test: qHTS for Inhibitors of the Aldehyde Dehydrogenase Family (ALDH1A1) Confirmatory screens (AID 2061316); conditions: ALDH inhibition qHTS; series mostly up to 47.3 µM; note: nearly all actives have a fitted effect of over 65% in size; note: potency is the fitted concentration of half-maximal effect
[6] = target: Retinal dehydrogenase 2 (Homo sapiens) (UniProt O94788); test: qHTS for Inhibitors of the Aldehyde Dehydrogenase Family (ALDH1A2) Confirmation screens (AID 2061314); conditions: ALDH1A2 enzyme inhibition qHTS confirmation; series mostly up to 45.9 µM; note: nearly all actives have a fitted effect of over 65% in size; note: potency is the fitted concentration of half-maximal effect
[7] = target: Aldehyde dehydrogenase, mitochondrial (Homo sapiens) (UniProt P05091); test: qHTS for Inhibitors of the Aldehyde Dehydrogenase Family (ALDH2) Primary screen (AID 2061308); conditions: ALDH2 enzyme inhibition qHTS, 1536-well; series mostly up to 56 µM; note: nearly all actives have a fitted effect of over 55% in size
[8] = target: Retinaldehyde dehydrogenase 3 (Homo sapiens) (UniProt P47895); test: qHTS for Inhibitors of the Aldehyde Dehydrogenase Family (ALDH1A3) Validation screen (AID 2061312); conditions: ALDH1A3 enzyme inhibition qHTS validation, fluorescence; series mostly up to 84.7 µM; note: nearly all actives have a fitted effect of over 45% in size

| Structure (SMILES) | Potency [1] | Potency [2] | Potency [3] | Potency [4] | Potency [5] | Potency [6] | Potency [7] | Potency [8] |
| --- | --- | --- | --- | --- | --- | --- | --- | --- |
| O=C1c2ccccc2C(=O)N1c1cccc2ccncc12 | inactive | inactive | inactive | inactive | – | – | – | – |
| CC(C)(C)OC(=O)N1CCN(c2ccc(NCc3cccc(-c4ccc(C#N)cc4)n3)cc2)CC1 | 0.201 µM (active) | 0.142 µM (active) | inactive | inactive | 8.96 µM (active) | – | – | – |
| Cc1cc(-c2nnc3n2CCCCC3)c(C)n1-c1cccc(C#N)c1 | inactive | inactive | – | inactive | – | inactive | – | – |
| COc1ccc2c(c1)CCc1sc(NC(=O)c3ccc(Cl)cc3)nc1-2 | 15.8 µM (active) | 3.24 µM (active) | 16.2 µM (active) | – | 4.58 µM (active) | – | – | – |
| COc1ccnc(NC(=S)N2CCN(c3cccc(C(F)(F)F)c3)CC2)c1 | 12.6 µM (active) | 8.91 µM (active) | 7.12 µM (active) | – | 10.1 µM (active) | 22.5 µM (active) | – | – |
| Oc1ccc(CNc2cccnc2)c2cccnc12 | 10.1 µM (active) | 7.98 µM (active) | 4.49 µM (active) | – | 4 µM (active) | 5.65 µM (active) | – | – |
| Cc1cc(-c2nnc3n2CCCCC3)c(C)n1-c1ccccn1 | inactive | inactive | 14.2 µM (active) | inactive | – | – | – | – |
| COc1ccc(CC(=O)Nc2c(C(=O)N3CCN(c4ccccc4)CC3)oc3ccccc23)cc1OC | inactive | inactive | – | – | – | inactive | – | – |
| O=C(Nc1cncc(-c2cccc3ccccc23)c1)c1cccs1 | inactive | 5.62 µM (active) | 20.1 µM (active) | inactive | – | – | – | – |
| CN(CC(=O)Nc1ccc(N2CCOCC2)cc1)Cc1c(O)ccc2ccccc12 | 11.3 µM (active) | 2.83 µM (active) | 15.9 µM (active) | – | 2.52 µM (active) | 10.1 µM (active) | – | – |
| COc1cccc(-n2cc(C(=O)Nc3cccc(C(F)(F)F)c3)c3ccccc3c2=O)c1 | inactive | 11.2 µM (active) | – | – | – | inactive | – | – |
| CCc1ccc(-n2c(SCc3cccc(F)c3)nc3[nH]ncc3c2=O)cc1 | inactive | inactive | 15.8 µM (active) | – | 1.82 µM (active) | inactive | – | – |
| CCOc1ccc(NC(=O)C2CCN(c3cnn(Cc4ccccc4)c(=O)c3)C2)cc1 (centres undefined) | inactive | inactive | – | – | – | inactive | – | – |
| COc1ccc(N2CCN(c3nc(C(=O)NCc4cccc(C)c4)cs3)CC2)cc1 | inactive | 2.51 µM (active) | inactive | – | inactive | inactive | – | – |
| CC(C)(C)OC(=O)N1CCN(c2ccc(NCc3ccc(-c4cccc([N+](=O)[O-])c4)o3)cc2)CC1 | 0.896 µM (active) | 4 µM (active) | inactive | inactive | 14.2 µM (active) | – | – | – |
| CC[C@H](CO)Nc1nc(Nc2cccc(-c3ccccn3)c2)c2ncn(C(C)C)c2n1 | inactive | inactive | inactive | inactive | – | – | – | – |
| O=C(O)c1ccccc1SC1=NS(=O)(=O)c2ccccc21 | inactive | inactive | – | inactive | inactive | inactive | – | – |
| CCOc1ccc(NC(=O)Cn2c(Nc3cc(C)cc(C)c3)nc(C)cc2=O)cc1 | 15.8 µM (active) | inactive | inactive | – | inactive | – | – | – |
| O=c1[nH]c2ccc(NCc3ccc(-c4ccccc4F)o3)cc2[nH]1 | 0.576 µM (active) | 4.47 µM (active) | – | – | – | inactive | – | – |
| C[C@H]1[C@H](/C=C/c2ccc(-c3ccccc3C#N)cn2)[C@@H]2[C@@H](C)OC(=O)[C@@H]2C[C@@H]1C | inactive | – | inactive | inactive | 1.27 µM (active) | inactive | inactive | inactive |
| COc1cccc(Cc2nc3ccccc3nc2SCC(=O)N2CCN(c3ccccc3)CC2)c1 | inactive | inactive | – | – | inactive | inactive | – | – |
| O=C(Nc1cccc(-c2nc3cc(Cl)ccc3o2)c1)c1cc([N+](=O)[O-])ccc1N1CCOCC1 | inactive | inactive | – | – | inactive | inactive | – | – |
| Oc1cc(NCCc2cccnc2)cc2cccnc12 | inactive | – | 0.4 µM (active) | – | – | inactive | inactive | – |
